High-throughput results as filed in PubChem BioAssay.
LmPK inhibitor – blocks Leishmania mexicana pyruvate kinase activity. Q27686. purified LmPK, Kinase-Glo ATP luminescence, 1 h. Potency, µM (series often up to 57.5 µM), without a hit: at the highest dose activity change, negative = inhibition, hits mostly inhibitors. actives 0.37% (n = 290,000). AID 1721; further: potency means the concentration at half of the fitted maximal effect; on the % scale 0 is the no-effect control and ±100 the full control effect
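qHTS format; LmPK 0.1 nM; substrates PEP 0.5 mM and ADP 0.1 mM. One-hour room-temperature incubation, then coupled luciferase luminescence; 0.5 nM enzyme wells mark activation.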
Cycloheximide cs – counter-screen hit for Shiga toxin inhibitors, cycloheximide. cell reporter, cycloheximide protein synthesis inhibition counterscreen. max response, %. actives 12% (n = 300,000). AID 2314; in the data active means max response mostly above about 13%, no sharp cut-off; inactive means mostly below about 14%; further: read at 38.3 µM for the half of the compounds with a filed dose; 0% is about no effect
Pf growth 96h – P. falciparum growth inhibition at 96 hour, primary screen for plastid delayed-death inhibitors; actives 6.9% (n = 320,000); Potency, µM (top dose mostly 28.7 µM), for inactives: at the highest dose activity change, negative = inhibition, hits mostly inhibitors; AID 504834; P. falciparum luciferase reporter growth, 96 h; further: potency means the concentration at half of the fitted maximal effect; on the % scale 0 is the no-effect control and ±100 the full control effect
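Plates of compound plus infected erythrocytes (2% hematocrit, 0.05% parasitemia final) incubate 96 hours, 37 C, 5% CO2. Detection reagent added; reduced luminescence from the parasites' luciferase reporter flags inhibition.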
Pf growth 48h – inhibits P. falciparum growth in the first generation, 48 h; P. falciparum luciferase growth in erythrocytes, 48 h; actives 5.9% (n = 310,000); Potency, µM (titrated, usually from 28.7 µM), for inactives: top-dose activity change, negative = inhibition, actives largely listed as inhibitors; further: potency means the concentration at half of the fitted maximal effect; on the % scale 0 is the no-effect control and ±100 the full control effect
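Growth was read as firefly luciferase luminescence after a 48 h, 37 C, 5% CO2 exposure of compounds to reporter-bearing P. falciparum cultures (0.1% parasitemia, 2% hematocrit final) in Albumax-supplemented RPMI 1640.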
Shiga inhibitor – blocks Shiga toxin action in Vero cells. Vero cells, Shiga toxin protein synthesis inhibition reporter. inhibition, % at 38.7 µM. actives 9.2% (n = 290,000); in the data active means inhibition mostly above about 28%, no sharp cut-off; inactive means mostly below about 43%; further: 0% is about no effect
* hit, by the source's call; ? = inconclusive; nt = no result given. An excerpt weighted towards active compounds, which were near 22% of everything screened. Unless noted, the call rests on the fitted dose curve; in most records, active means well fitted inhibition curve with a large enough effect; inconclusive means small, poorly fitted or top-dose-only effect, or another doubt; inactive means no such curve, though single readings can be large or run the other way.

SMILES	LmPK inhibitor	Cycloheximide cs	Pf growth 96h	Pf growth 48h	Shiga inhibitor
CCOc1ccc(C(=O)NCC(=O)NCC(c2cccs2)N2CCOCC2)cc1 (stereo not drawn)	nt	nt	0%	0%	nt
CN(C)c1ccc(/C=N/NC(=O)CSc2ccccn2)cc1	5%	40*	-1%	31%	56*
CCSc1nnc(NC(=O)CCCOc2ccc(C)cc2)s1	-1%	-4	?	7%	15
N/C(=N\OC(=O)c1ccc(Cl)cc1Cl)c1ccccc1	11µM*	56*	87%	58%	127*
COc1ccccc1C1Nc2ccccc2NC2=C1C(=O)CC(C)(C)C2 (stereo not drawn)	-3%	2	-24%	-8%	2
CCCN(C(=O)COC(=O)CC1CCCCC1)c1c(N)n(Cc2ccccc2)c(=O)[nH]c1=O	nt	nt	?	8.3µM*	nt
CCN1CCN(C(=O)c2ccc(Cl)c(S(=O)(=O)N3CCCCC3)c2)CC1	-1%	-1	?	-13%	-8
O=c1c2ccccc2sn1-c1cc(S(=O)(=O)N2CCOCC2)ccc1N1CCOCC1	-5%	-3	10%	3.7µM*	-17
CCn1cnc2sc(-c3ccccc3)cc2c1=O	-11%	29*	nt	207%	112*
COc1cc(C(=O)OCC(=O)N2CCNC2=O)cc(Cl)c1OC	nt	nt	-2%	?	nt
Cc1ccc(C)c(S(=O)(=O)N2CCN(C(=O)c3sccc3C)CC2)c1	nt	nt	-11%	?	nt
O=C(Oc1ccccc1C(=O)Nc1ccccc1)c1ccccc1Br	0%	32*	-51%	4%	33*
